{"source": "PubChem BioAssay (NCATS)", "key": {"[1]": {"test": "qHTS Assay for Lipid Storage Modulators (AID 1519; calls by dose curve; for activity change, negative = inhibition: % is set by controls: 0 for no effect and ±100 for the full control effect)", "conditions": "Drosophila S3 cells, BODIPY lipid droplet/cell ratio, laser cytometry, cells loaded with oleic acid", "outline": "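Cells seeded at 5,000 per well were treated with compounds over a concentration series and loaded with oleic acid (400 uM, as added). Lipid droplet fluorescence (488 nm excitation, 500-530 nm channel) was read by laser-scanning cytometry and normalized to 20 uM Triacsin C.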"}, "[2]": {"test": "Validation of Assay for Modulators of Lamin A Splicing (AID 1459; active = well fitted curve in the direction sought with a large enough effect in the signal ratio; the % refers to the signal ratio;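 note: cells exposed to compound for two days before reading; 0% is about no effect; ratio rise marks activators and ratio drop marks inhibitors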)", "conditions": "Lamin A splicing dual RFP/GFP fluorescence reporter; series mostly up to 9.22 µM", "outline": "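Dual-reporter HeLa S3 line (lamin A-EGFP minigene, DsRed2) treated with compounds 48 hrs, 0.5% DMSO final. Endpoint: EGFP/DsRed2 total intensity ratio from laser-scanning microplate cytometry.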"}, "[3]": {"target": "DNA repair nuclease/redox regulator APEX1 (Homo sapiens) (UniProt P27695)", "sequence (P27695 whole entry, looked up)": "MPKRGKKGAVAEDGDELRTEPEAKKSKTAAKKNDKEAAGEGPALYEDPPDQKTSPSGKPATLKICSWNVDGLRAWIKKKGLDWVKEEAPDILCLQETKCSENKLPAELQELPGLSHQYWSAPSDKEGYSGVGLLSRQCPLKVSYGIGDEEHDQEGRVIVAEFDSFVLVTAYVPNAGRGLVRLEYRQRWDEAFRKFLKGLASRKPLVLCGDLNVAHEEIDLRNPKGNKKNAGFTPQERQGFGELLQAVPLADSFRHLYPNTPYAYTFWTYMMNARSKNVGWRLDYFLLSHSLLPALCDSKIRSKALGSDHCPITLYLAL", "test": "qHTS Validation Assay for Inhibitors of the Human Apurinic/apyrimidinic Endonuclease 1 (APE1) (AID 1705;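 note: TAMRA fluorescence gain over two minutes as APE1 cuts a quenched THF abasic duplex; % is set by controls: 0 for no effect and ±100 for the full control effect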)", "conditions": "purified APE1 endonuclease activity, fluorescence, titration; series mostly up to 57.1 µM", "outline": "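Substrate: 50 nM final fluorophore/quencher THF-abasic duplex. Enzyme preincubated with compounds 15 min, RT. Progress derived from fluorescence difference, third minus first kinetic read.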"}, "[4]": {"target": "Endonuclease 4 (Escherichia coli (strain K12)) (UniProt P0A6C1)", "test": "Counterscreen for APE1 Inhibitors: qHTS Validation Assay for Inhibitors of Endonuclease IV (AID 1708); note: % is set by controls: 0 for no effect and ±100 for the full control effect", "conditions": "E. coli endonuclease IV, DNA cleavage fluorescence; series mostly up to 57.1 µM", "outline": "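Concentration-response counterscreen run identically to the APE1 assay: 15 min room-temperature preincubation of 2 nM enzyme with compound, reaction started with 50 nM quenched abasic DNA, progress taken from kinetic fluorescence.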"}, "[5]": {"test": "qHTS for differential inhibitors of proliferation of Plasmodium falciparum line GB4 (AID 1816);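 note: parasite growth measured after 72 h incubation; 0% = vehicle DMSO and -100% = reference inhibitor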", "conditions": "Potency: Plasmodium falciparum GB4 proliferation inhibition; series mostly up to 28.7 µM"}, "[6]": {"test": "qHTS for differential inhibitors of proliferation of Plasmodium falciparum line 3D7 (AID 1876);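 note: parasite growth measured after three days of culture; 0% = vehicle wells and -100% = reference inhibitor wells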", "conditions": "P. falciparum 3D7 proliferation inhibition; series mostly up to 28.7 µM"}, "[7]": {"test": "qHTS for differential inhibitors of proliferation of Plasmodium falciparum line D10 (AID 1877);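 note: parasites grown with compound for 72 h before DNA staining; plate controls were vehicle wells for no effect and reference inhibitor wells for full effect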", "conditions": "series mostly up to 28.7 µM"}, "[8]": {"target": "Alpha-galactosidase A (Homo sapiens) (UniProt P06280)", "sequence (P06280 whole entry, looked up)": "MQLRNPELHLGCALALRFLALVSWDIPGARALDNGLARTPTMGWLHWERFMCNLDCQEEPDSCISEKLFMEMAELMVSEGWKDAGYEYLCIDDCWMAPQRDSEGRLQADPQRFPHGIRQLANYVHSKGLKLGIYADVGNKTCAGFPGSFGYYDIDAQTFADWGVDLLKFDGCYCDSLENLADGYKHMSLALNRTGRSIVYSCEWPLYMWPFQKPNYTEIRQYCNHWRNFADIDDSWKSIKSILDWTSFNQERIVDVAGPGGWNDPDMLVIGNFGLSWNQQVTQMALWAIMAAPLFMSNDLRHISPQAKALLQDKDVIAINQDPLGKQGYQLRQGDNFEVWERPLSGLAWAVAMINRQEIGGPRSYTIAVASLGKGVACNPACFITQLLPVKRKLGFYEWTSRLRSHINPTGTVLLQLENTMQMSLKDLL", "test": "Counterscreen for Glucocerebrosidase Inhibitors: qHTS Assay for Human alpha-Galactosidase at pH 4.5 (AID 992); note: 0% is about no effect", "conditions": "purified enzyme, fluorogenic substrate; series mostly up to 76.9 µM", "outline": "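Human enzyme (2 nM) with 80 uM 4-methylumbelliferyl alpha-D-galactopyranoside in 50 mM citric acid, 0.005% Tween-20, pH 4.5, 20 min at room temperature. Compounds 0.7 nM–77 uM; fluorescence Ex 365/Em 440 after pH 10 stop; AC50 from Hill fits.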"}, "[9]": {"target": "alpha-glucosidase (Oryza sativa, rice) (UniProt Q653V4)", "test": "Counterscreen for Glucocerebrosidase Inhibitors: qHTS Assay for Rice alpha-Glucosidase at pH 5.0 (AID 997);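 note: 0% = full activity with enzyme and -100% = basal without enzyme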", "conditions": "rice alpha-glucosidase enzyme activity; series mostly up to 76.9 µM", "outline": "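Rice alpha-glucosidase (4 nM final) with 400 uM 4-methylumbelliferyl-alpha-D-glucopyranoside in citrate buffer pH 5.0, 20 min at room temperature, stopped at pH 10; fluorescence 365/440 nm, compounds 0.7 nM–77 uM, AC50 from Hill fits.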"}, "[10]": {"test": "Counterscreen for APE1 Inhibitors: Fluorescent Dye Displacement Validation Assay (AID 1707);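 note: plate controls were ThO with dsDNA and no compound for no effect and ThO without dsDNA for full effect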", "conditions": "fluorescent dye displacement from DNA; series mostly up to 57.1 µM", "outline": "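Thiazole Orange (250 nM) bound to 50 nM TAMRA-labelled dsDNA with tetrahydrofuran abasic site; displacement by DNA-binding compounds lowers fluorescence. Buffer 50 mM Tris-HCl pH 7.5, 50 mM NaCl, 2 mM MgCl2, 0.01% Tween-20; endpoint read at 480/540 nm.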"}, "[11]": {"test": "qHTS for differential inhibitors of proliferation of Plasmodium falciparum line 7G8 (AID 1815);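 note: parasite growth measured after three days of incubation; plate controls were vehicle wells for no effect and reference inhibitor wells for full effect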", "conditions": "Plasmodium falciparum 7G8 proliferation inhibition; series mostly up to 28.7 µM"}, "[12]": {"conditions": "measured here: cell count channel max response"}, "[13]": {"conditions": "measured here: lipid channel max response"}}, "note": "Records with an inconclusive call do not appear. Activity calls are given as the source filed them. Unless noted, calls come from the whole dose curve; as a rule, active = well fitted curve in the direction sought with a large enough effect; inconclusive = small, poorly fitted or top-dose-only effect, or another doubt; inactive = no such curve, though single readings can be large; an effect the other way counts as inactive or inconclusive."}
{"smiles": "CN(C)CCc1c[nH]c2ccc(CS(=O)(=O)N3CCCC3)cc12", "values": [{"measurement": "activity change, negative = inhibition", "setting": "[1]; at 57.5 µM (top of the series)", "result": "5.82% (inactive)"}, {"measurement": "max response", "setting": "[1]; [12]", "result": 19.2, "unit": "%"}, {"measurement": "max response", "setting": "[1]; [13]", "result": 27.5, "unit": "%"}]}
{"smiles": "Nc1nc(=S)c2[nH]cnc2[nH]1", "values": [{"measurement": "activity change, negative = inhibition", "setting": "[1]; at 57.5 µM (top of the series)", "result": "8.45% (inactive)"}, {"measurement": "max response", "setting": "[1]; [12]", "result": 14.3, "unit": "%"}, {"measurement": "max response", "setting": "[1]; [13]", "result": 28.9, "unit": "%"}]}
{"smiles": "Clc1ccccc1CN1CCc2sccc2C1", "values": [{"measurement": "activity change, negative = inhibition", "setting": "[1]; at 25.7 µM (top of the series)", "result": "-0.65% (inactive)"}, {"measurement": "max response", "setting": "[1]; [12]", "result": -21, "unit": "%"}, {"measurement": "max response", "setting": "[1]; [13]", "result": -18.8, "unit": "%"}]}
{"smiles": "Oc1c(Cl)cc(Cl)c2cccnc12", "values": [{"measurement": "activity change, negative = inhibition", "setting": "[1]; at 57.5 µM (top of the series)", "result": "-20.1% (inactive)"}, {"measurement": "max response", "setting": "[1]; [12]", "result": -11.5, "unit": "%"}, {"measurement": "max response", "setting": "[1]; [13]", "result": -27.9, "unit": "%"}]}
{"smiles": "CCOC(=O)c1ccc(OC(=O)CCCCCN=C(N)N)cc1", "values": [{"measurement": "activity change, negative = inhibition", "setting": "[1]; at 25.7 µM (top of the series)", "result": "1.48% (inactive)"}, {"measurement": "max response", "setting": "[1]; [12]", "result": -14.4, "unit": "%"}, {"measurement": "max response", "setting": "[1]; [13]", "result": -13.1, "unit": "%"}]}
{"smiles": "CCCCS(=N)(=O)CCC(N)C(=O)O", "note": "(stereo not drawn)", "values": [{"measurement": "outcome", "setting": "[2]", "result": "inactive"}, {"measurement": "activity change, negative = inhibition", "setting": "[1]; at 57.5 µM (top of the series)", "result": "7.27% (inactive)"}, {"measurement": "max response", "setting": "[1]; [12]", "result": 23.2, "unit": "%"}, {"measurement": "max response", "setting": "[1]; [13]", "result": 33.5, "unit": "%"}, {"measurement": "outcome", "setting": "[3]", "result": "inactive"}, {"measurement": "outcome", "setting": "[4]", "result": "inactive"}, {"measurement": "Potency", "setting": "[5]", "result": "inactive"}, {"measurement": "Potency", "setting": "[6]", "result": "inactive"}, {"measurement": "Potency", "setting": "[7]", "result": "inactive"}]}
{"smiles": "CC(=O)CC(c1ccccc1)c1c(O)c2ccccc2oc1=O", "note": "(stereo not drawn)", "values": [{"measurement": "activity change, negative = inhibition", "setting": "[1]; at 57.5 µM (top of the series)", "result": "15.6% (inactive)"}, {"measurement": "max response", "setting": "[1]; [12]", "result": 10.6, "unit": "%"}, {"measurement": "max response", "setting": "[1]; [13]", "result": 30.9, "unit": "%"}]}
{"smiles": "CNS(=O)(=O)Cc1ccc2[nH]cc(CCN(C)C)c2c1", "values": [{"measurement": "activity change, negative = inhibition", "setting": "[1]; at 57.5 µM (top of the series)", "result": "8.81% (inactive)"}, {"measurement": "max response", "setting": "[1]; [12]", "result": 40, "unit": "%"}, {"measurement": "max response", "setting": "[1]; [13]", "result": 52.5, "unit": "%"}]}
{"smiles": "COc1ncnc(NS(=O)(=O)c2ccc(N)cc2)c1OC", "values": [{"measurement": "activity change, negative = inhibition", "setting": "[1]; at 25.7 µM (top of the series)", "result": "-2.34% (inactive)"}, {"measurement": "max response", "setting": "[1]; [12]", "result": -20.8, "unit": "%"}, {"measurement": "max response", "setting": "[1]; [13]", "result": -23.2, "unit": "%"}]}
{"smiles": "COc1ccc(C(=O)CC(=O)c2ccc(C(C)(C)C)cc2)cc1", "values": [{"measurement": "activity change, negative = inhibition", "setting": "[1]; at 57.5 µM (top of the series)", "result": "1.96% (inactive)"}, {"measurement": "max response", "setting": "[1]; [12]", "result": -16.9, "unit": "%"}, {"measurement": "max response", "setting": "[1]; [13]", "result": -13.6, "unit": "%"}]}
{"smiles": "CCCCOc1ccc(CC(=O)NO)cc1", "values": [{"measurement": "activity change, negative = inhibition", "setting": "[1]; at 25.7 µM (top of the series)", "result": "0.283% (inactive)"}, {"measurement": "max response", "setting": "[1]; [12]", "result": -2.68, "unit": "%"}, {"measurement": "max response", "setting": "[1]; [13]", "result": -0.905, "unit": "%"}]}
{"smiles": "S=P(N1CC1)(N1CC1)N1CC1", "values": [{"measurement": "activity change, negative = inhibition", "setting": "[1]; at 57.5 µM (top of the series)", "result": "7.1% (inactive)"}, {"measurement": "max response", "setting": "[1]; [12]", "result": 5.1, "unit": "%"}, {"measurement": "max response", "setting": "[1]; [13]", "result": 17.7, "unit": "%"}]}
{"smiles": "OCc1ccc(-c2nn(Cc3ccccc3)c3ccccc23)o1", "values": [{"measurement": "outcome", "setting": "[8]", "result": "inactive"}, {"measurement": "outcome", "setting": "[9]", "result": "inactive"}, {"measurement": "outcome", "setting": "[2]", "result": "inactive"}, {"measurement": "outcome", "setting": "[3]", "result": "inactive"}, {"measurement": "outcome", "setting": "[10]", "result": "inactive"}, {"measurement": "Potency", "setting": "[7]", "result": "inactive"}]}
{"smiles": "CC1=C(C(=O)O)N2C(=O)[C@@H](NC(=O)C(N)c3ccccc3)[C@H]2SC1", "note": "(stereo partly drawn)", "values": [{"measurement": "outcome", "setting": "[2]", "result": "inactive"}, {"measurement": "activity change, negative = inhibition", "setting": "[1]; at 57.5 µM (top of the series)", "result": "1.54% (inactive)"}, {"measurement": "max response", "setting": "[1]; [12]", "result": -18.2, "unit": "%"}, {"measurement": "max response", "setting": "[1]; [13]", "result": -16, "unit": "%"}, {"measurement": "outcome", "setting": "[3]", "result": "inactive"}, {"measurement": "outcome", "setting": "[10]", "result": "inactive"}, {"measurement": "outcome", "setting": "[4]", "result": "inactive"}, {"measurement": "Potency", "setting": "[11]", "result": "inactive"}, {"measurement": "Potency", "setting": "[5]", "result": "inactive"}, {"measurement": "Potency", "setting": "[6]", "result": "inactive"}, {"measurement": "Potency", "setting": "[7]", "result": "inactive"}]}
{"smiles": "CNNCc1ccc(C(=O)NC(C)C)cc1", "values": [{"measurement": "activity change, negative = inhibition", "setting": "[1]; at 25.7 µM (top of the series)", "result": "1.45% (inactive)"}, {"measurement": "max response", "setting": "[1]; [12]", "result": -0.816, "unit": "%"}, {"measurement": "max response", "setting": "[1]; [13]", "result": 0.0882, "unit": "%"}]}
{"smiles": "CCCOc1ccc(C(=O)OCCN(CC)CC)cc1N", "values": [{"measurement": "activity change, negative = inhibition", "setting": "[1]; at 25.7 µM (top of the series)", "result": "-0.0947% (inactive)"}, {"measurement": "max response", "setting": "[1]; [12]", "result": 10.6, "unit": "%"}, {"measurement": "max response", "setting": "[1]; [13]", "result": 9.95, "unit": "%"}]}
{"smiles": "O=c1oc2c(O)c(O)cc3c(=O)oc4c(O)c(O)cc1c4c23", "values": [{"measurement": "activity change, negative = inhibition", "setting": "[1]; at 57.5 µM (top of the series)", "result": "8.32% (inactive)"}, {"measurement": "max response", "setting": "[1]; [12]", "result": 18.5, "unit": "%"}, {"measurement": "max response", "setting": "[1]; [13]", "result": 32.6, "unit": "%"}]}
